The text below walks through data of the supplement of paper PMC12669797.

Values joined by “and” are separate entries in the source; they are usually repeats but may differ in a detail not shown here. Equal values may be shown once. Where a name gives a salt, the structure may show the parent alone. ± gives the standard deviation of the averaged measurements.

One experiment relates to ES2. Briefly: cell viability relative to DMSO control (MTS) (fraction of DMSO control); higher = more viable cells / less growth inhibition. The conditions noted are these: 10 µM; 48 h. Summed up:
(§1)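 TOV-21G and ES2 clear cell carcinoma cells were plated in 96-well plates at 5000 cells per well, grown for 24 h, and then exposed to a 367-compound […] library at a final concentration of 10 µM, with vehicle alone in control wells. An MTS assay (CellTiter 96 AQueous One Solution) was read 48 h later according to the manufacturer's protocol. Viability is reported as a fraction of the vehicle control.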
Consider `Cc1ncc2ccccc2c1C#N` [4-cyano-3-methylisoquinoline], for which the cell viability worked out at 1.01.
With `C[n+]1cc2c3c(ccc2c2ccc4cc5c(cc4c21)OCO5)OCO3` [Sanguinarine], the cell viability is 0.385.
Molecule `CNC(=O)c1cc(Oc2ccc(NC(=O)Nc3ccc(Cl)c(C(F)(F)F)c3)cc2)ccn1` [sorafenib] showed a cell viability of 0.402.
As for `Cn1nnc2c(C(N)=O)ncn2c1=O` [temozolomide], the cell viability came to 1.2.
On the same count and under the same terms, the figure for `Cc1cnc(-c2cnc(NCCNc3ccc(C#N)cn3)nc2-c2ccc(Cl)cc2Cl)[nH]1` is 1.05; for `COc1ccc(OC)c2c(=S)c3ccccc3[nH]c12` it is 1.35.
The same measure, in the same setting: the figure for `CS(=O)(=O)Nc1ccc([N+](=O)[O-])cc1OC1CCCCC1` is 0.933.
Same read-out and setting: the figure for `COCC[n+]1c2c(n(Cc3cnccn3)c1C)C(=O)c1ccccc1C2=O` is 0.242; for `Cc1ccc2nc(NCCN)c3ncc(C)n3c2c1` it is 0.489.
Take `CC1(C)CCC(C)(C)c2cc(NC(=O)c3ccc(C(=O)O)cc3)ccc21` [tamibarotene]: the cell viability worked out at 1.16.
In turn, `CN(C)CCCCC(=O)Nc1ccc(NC(=S)NC(=O)c2ccc(C(C)(C)C)cc2)cc1` [Tenovin-6] displayed a cell viability of 0.406.
The same measure, in the same setting: the value for `CO[C@@H]1[C@H](OC(=O)/C=C/C=C/C=C/C=C/C(=O)O)CC[C@]2(CO2)[C@H]1[C@@]1(C)O[C@@H]1CC=C(C)C` [Fumagillin] was 0.91; that for `COc1cccc2c1C(=O)c1c(O)c3c(c(O)c1C2=O)C[C@@](O)(C(C)=O)C[C@@H]3O[C@H]1C[C@H](N)[C@H](O)[C@H](C)O1` [Daunorubicin, HCl] was 0.435; that for `CC1=Nc2ccc(Cl)cc2S(=O)(=O)N1` [Diazoxide] was 0.816.
The same measure, in the same setting: the figure for `O=c1cc(-c2ccccc2)oc2cc(O)c(O)c(O)c12` [Baicalein] is 0.916; for `CCOc1nc(NC(=O)Cc2cc(OC)ccc2OC)cc(N)c1C#N` [JNK inhibitor VIII] it is 1.09.
In the case of `Cc1cc(Nc2cc(N3CCN(C)CC3)nc(/C=C/c3ccccc3)n2)n[nH]1`, the cell viability is 0.534.
Still for that read-out and setting: the figure for `CC(ONC(=O)c1cc(C(F)(F)F)cc(C(F)(F)F)c1)C(=O)Nc1ccc(Cl)cc1` (configuration not stated) is 1.24; for `CO[C@@]12[C@H](COC(N)=O)C3=C(C(=O)C(C)=C(N)C3=O)N1C[C@@H]1N[C@@H]12` [Mitomycin C] it is 0.35.
Still for that read-out and setting: the value for `CCOC(=O)C1=C(N)Oc2ccc(Br)cc2C1C(C#N)C(=O)OCC` (configuration not stated) was 1.04.
On to `C=CC[C@@H]1/C=C(\C)C[C@H](C)C[C@H](OC)[C@H]2O[C@@](O)(C(=O)C(=O)N3CCCC[C@H]3C(=O)O[C@H](/C(C)=C/[C@@H]3CC[C@@H](O)[C@H](OC)C3)[C@H](C)[C@@H](O)CC1=O)[C@H](C)C[C@@H]2OC`, for which the cell viability is 0.941.
Still for that read-out and setting: the figure for `COC(=O)C1=C(C)NC(C)=C(C(=O)OC)C1c1ccccc1[N+](=O)[O-]` [Nifedipine] is 0.911; for `CC(C)C[C@@H](C=O)NC(=O)[C@H](CC(C)C)NC(=O)[C@H](CC(C)C)NC(=O)OCc1ccccc1` it is 0.298.
Same read-out and setting: the value for `COc1c(C=O)c(O)cc2c1C(=O)c1ccccc1C2=O` [Damnacanthal] was 1.05 ± 0.021.
Same read-out and setting: the figure for `O=C(CCCCCN1C(=O)c2cccc3cccc(c23)C1=O)NO` [Scriptaid] is 0.311.
The molecule `C=CCNC1=C2C[C@@H](C)C[C@H](OC)[C@H](O)[C@@H](C)/C=C(\C)[C@H](OC(N)=O)[C@@H](OC)/C=C\C=C(/C)C(=O)NC(=CC1=O)C2=O` returned a cell viability of 0.541.
The same measure, in the same setting: the figure for `O=c1cc(N2CCOCC2)oc2c(-c3ccccc3)cccc12` is 0.666 and 0.627; for `O=C1Cc2c([nH]c3ccc(Br)cc23)-c2ccccc2N1` [Kenpaullone] it is 0.701 ± 0.11; for `N#C/C(=C(/N)Sc1ccccc1N)c1cccc(C(O)c2ccncc2)c1` (configuration not stated) [MEK inhibitor I] it is 0.866.
For `CNCCCN1c2ccccc2CCc2ccccc21` [desipramine hydrochloride], the cell viability came to 0.954.
As for `CC(C)[C@H](CO)Nc1nc(Nc2cccc(Cl)c2)c2ncn(C(C)C)c2n1` [purvalanol A], the cell viability was 0.657.
`c1cc(CN2CCCNCCNCCCNCC2)ccc1CN1CCCNCCNCCCNCC1` [AMD3100 octahydrochloride] registered a cell viability of 1.4.
The same measure, in the same setting: the figure for `CCN(CC)CCCCNc1ncc2cc(-c3cc(OC)cc(OC)c3)c(NC(=O)NC(C)(C)C)nc2n1` is 0.366; for `CNC(=O)c1ccccc1Sc1ccc2c(/C=C/c3ccccn3)n[nH]c2c1` [Axitinib] it is 0.917.
Same read-out and setting: the figure for `COc1cc(O)c(CC=C(C)C)c(O)c1C(=O)/C=C/c1ccc(O)cc1` [Xanthohumol] is 1.07; for `O=C(Nc1ccc([N+](=O)[O-])cc1O)Nc1ccccc1Br` it is 0.469.

The next experiment concerns TOV-21G. The experiment is described as above. As to conditions: 10 µM; 48 h. Summed up:
as §1
With `Cc1ncc2ccccc2c1C#N` [4-cyano-3-methylisoquinoline], the cell viability was found to be 1.
Same read-out and setting: the value for `C[n+]1cc2c3c(ccc2c2ccc4cc5c(cc4c21)OCO5)OCO3` [Sanguinarine] was 0.253; that for `CNC(=O)c1cc(Oc2ccc(NC(=O)Nc3ccc(Cl)c(C(F)(F)F)c3)cc2)ccn1` [sorafenib] was 0.604.
The same measure, in the same setting: the value for `Cn1nnc2c(C(N)=O)ncn2c1=O` [temozolomide] was 1.12; that for `Cc1cnc(-c2cnc(NCCNc3ccc(C#N)cn3)nc2-c2ccc(Cl)cc2Cl)[nH]1` was 0.888; that for `COc1ccc(OC)c2c(=S)c3ccccc3[nH]c12` was 1.14.
Same read-out and setting: the value for `CS(=O)(=O)Nc1ccc([N+](=O)[O-])cc1OC1CCCCC1` was 1.02; that for `COCC[n+]1c2c(n(Cc3cnccn3)c1C)C(=O)c1ccccc1C2=O` was 0.291.
`Cc1ccc2nc(NCCN)c3ncc(C)n3c2c1` showed a cell viability of 0.375.
Same read-out and setting: the figure for `CC1(C)CCC(C)(C)c2cc(NC(=O)c3ccc(C(=O)O)cc3)ccc21` [tamibarotene] is 1.49.
In turn, `CN(C)CCCCC(=O)Nc1ccc(NC(=S)NC(=O)c2ccc(C(C)(C)C)cc2)cc1` [Tenovin-6] came in with a cell viability of 0.274.
On the same count and under the same terms, the figure for `CO[C@@H]1[C@H](OC(=O)/C=C/C=C/C=C/C=C/C(=O)O)CC[C@]2(CO2)[C@H]1[C@@]1(C)O[C@@H]1CC=C(C)C` [Fumagillin] is 0.991; for `COc1cccc2c1C(=O)c1c(O)c3c(c(O)c1C2=O)C[C@@](O)(C(C)=O)C[C@@H]3O[C@H]1C[C@H](N)[C@H](O)[C@H](C)O1` [Daunorubicin, HCl] it is 0.527; for `CC1=Nc2ccc(Cl)cc2S(=O)(=O)N1` [Diazoxide] it is 0.996.
The same measure, in the same setting: the value for `O=c1cc(-c2ccccc2)oc2cc(O)c(O)c(O)c12` [Baicalein] was 0.821; that for `CCOc1nc(NC(=O)Cc2cc(OC)ccc2OC)cc(N)c1C#N` [JNK inhibitor VIII] was 1.12.
`Cc1cc(Nc2cc(N3CCN(C)CC3)nc(/C=C/c3ccccc3)n2)n[nH]1` yielded a cell viability of 0.289.
Same read-out and setting: the value for `CC(ONC(=O)c1cc(C(F)(F)F)cc(C(F)(F)F)c1)C(=O)Nc1ccc(Cl)cc1` (configuration not stated) was 1.21.
The molecule `CO[C@@]12[C@H](COC(N)=O)C3=C(C(=O)C(C)=C(N)C3=O)N1C[C@@H]1N[C@@H]12` [Mitomycin C] returned a cell viability of 0.213.
Molecule `CCOC(=O)C1=C(N)Oc2ccc(Br)cc2C1C(C#N)C(=O)OCC` (configuration not stated) yielded a cell viability of 0.998.
The same measure, in the same setting: the value for `C=CC[C@@H]1/C=C(\C)C[C@H](C)C[C@H](OC)[C@H]2O[C@@](O)(C(=O)C(=O)N3CCCC[C@H]3C(=O)O[C@H](/C(C)=C/[C@@H]3CC[C@@H](O)[C@H](OC)C3)[C@H](C)[C@@H](O)CC1=O)[C@H](C)C[C@@H]2OC` was 0.964; that for `COC(=O)C1=C(C)NC(C)=C(C(=O)OC)C1c1ccccc1[N+](=O)[O-]` [Nifedipine] was 0.741.
Same read-out and setting: the figure for `CC(C)C[C@@H](C=O)NC(=O)[C@H](CC(C)C)NC(=O)[C@H](CC(C)C)NC(=O)OCc1ccccc1` is 0.255; for `COc1c(C=O)c(O)cc2c1C(=O)c1ccccc1C2=O` [Damnacanthal] it is 0.974 ± 0.19; for `O=C(CCCCCN1C(=O)c2cccc3cccc(c23)C1=O)NO` [Scriptaid] it is 0.367.
As to `C=CCNC1=C2C[C@@H](C)C[C@H](OC)[C@H](O)[C@@H](C)/C=C(\C)[C@H](OC(N)=O)[C@@H](OC)/C=C\C=C(/C)C(=O)NC(=CC1=O)C2=O`, the cell viability is 0.575.
On the same count and under the same terms, the figure for `O=c1cc(N2CCOCC2)oc2c(-c3ccccc3)cccc12` is 0.52 and 0.519; for `O=C1Cc2c([nH]c3ccc(Br)cc23)-c2ccccc2N1` [Kenpaullone] it is 0.468 ± 0.048; for `N#C/C(=C(/N)Sc1ccccc1N)c1cccc(C(O)c2ccncc2)c1` (configuration not stated) [MEK inhibitor I] it is 0.898.
The same measure, in the same setting: the value for `CNCCCN1c2ccccc2CCc2ccccc21` [desipramine hydrochloride] was 0.745; that for `CC(C)[C@H](CO)Nc1nc(Nc2cccc(Cl)c2)c2ncn(C(C)C)c2n1` [purvalanol A] was 0.607.
The same measure, in the same setting: the figure for `c1cc(CN2CCCNCCNCCCNCC2)ccc1CN1CCCNCCNCCCNCC1` [AMD3100 octahydrochloride] is 1.38; for `CCN(CC)CCCCNc1ncc2cc(-c3cc(OC)cc(OC)c3)c(NC(=O)NC(C)(C)C)nc2n1` it is 0.915; for `CNC(=O)c1ccccc1Sc1ccc2c(/C=C/c3ccccn3)n[nH]c2c1` [Axitinib] it is 0.841.
The molecule `COc1cc(O)c(CC=C(C)C)c(O)c1C(=O)/C=C/c1ccc(O)cc1` [Xanthohumol] yielded a cell viability of 1.01.
Same read-out and setting: the value for `O=C(Nc1ccc([N+](=O)[O-])cc1O)Nc1ccccc1Br` was 0.605.
